This is part of a sample that, as a whole, favours compounds with a hit. Of some 79,000 tested, about 15% had one in any assay. Activity calls are given as the source filed them. Rule as the data show it: active = growth inhibition above about 70%; inactive = the rest.
Legend:
[1] = NCI Yeast Anticancer Drug Screen. Data for the rad50EPP+ strain (AID 151);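 also: 0% = growth of vehicle-treated control cultures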; conditions: S. cerevisiae rad50 mutant strain, active compounds read high
How it was run: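 In this screen, rad50EPP+ yeast were exposed to compounds. Growth inhibition was scored against vehicle-treated controls.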

[2] = NCI Yeast Anticancer Drug Screen. Data for the mgt1 strain (AID 153); conditions: S. cerevisiae mgt1 mutant growth inhibition, active compounds read high
How it was run: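 mgt1 strain exposed; growth vs vehicle control recorded as inhibition.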

[3] = NCI Yeast Anticancer Drug Screen. Data for the rad50 strain (AID 155);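 also: 0% = growth of vehicle-only cultures of the same strain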; conditions: S. cerevisiae rad50 strain growth inhibition, active compounds read high
How it was run: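 Growth of the mutant yeast was measured after compound exposure and referenced to vehicle-treated cultures.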

[4] = NCI Yeast Anticancer Drug Screen. Data for the mec2-1 strain (AID 157); conditions: S. cerevisiae mec2-1 strain, active compounds read high
How it was run: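 Vehicle-treated cultures served as reference for growth inhibition of compound-exposed mec2-1 yeast.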

[5] = NCI Yeast Anticancer Drug Screen. Data for the rad14 strain (AID 159);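 also: 0% = growth of vehicle-treated control cultures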; conditions: S. cerevisiae rad14 strain growth inhibition, active compounds read high
How it was run: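 Here, inhibition of yeast growth was measured after compound exposure, using a strain with a genetic defect in DNA damage repair and vehicle-treated cultures as the reference.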

[6] = NCI Yeast Anticancer Drug Screen. Data for the sgs1 mgt1 strain (AID 161);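 also: 0% = growth of cultures given vehicle only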; conditions: S. cerevisiae sgs1 mgt1 strain, active compounds read high
How it was run: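 Read-out: growth inhibition vs vehicle controls. Cells: mutant yeast strain deficient in DNA damage repair.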

[7] = NCI Yeast Anticancer Drug Screen. Data for the CLN2oe strain (AID 163);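 also: 0% = growth of vehicle-only control cultures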; conditions: S. cerevisiae CLN2oe strain, active compounds read high
How it was run: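 Inhibition relative to vehicle-treated yeast is reported. Cells: strain with genetic alteration in cell-cycle control, grown with compound.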

[8] = NCI Yeast Anticancer Drug Screen. Data for the cln2 rad14 strain (AID 165);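 also: 0% = growth equal to vehicle treated cultures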; conditions: S. cerevisiae cln2 rad14 strain, active compounds read high
How it was run: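 Each compound was tested on cln2 rad14 yeast. Inhibition of growth was calculated against vehicle-exposed controls.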

[9] = NCI Yeast Anticancer Drug Screen. Data for the bub3 strain (AID 167); conditions: S. cerevisiae bub3 mutant strain, active compounds read high
How it was run: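 Whole-cell yeast assay. The mutant strain was incubated with compounds, and growth inhibition was determined by comparison with vehicle-treated cells.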

[10] = NCI Yeast Anticancer Drug Screen. Data for the wt2 strain (AID 169);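 also: 0% = growth of vehicle-treated yeast cultures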; conditions: S. cerevisiae wt2 strain growth inhibition, active compounds read high
How it was run: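 Inhibition of yeast growth was determined after compound treatment, normalised to controls receiving only vehicle.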

[11] = NCI Yeast Anticancer Drug Screen. Data for the mlh1 strain (AID 171);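 also: 0% = growth of vehicle-treated control cultures of the same strain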; conditions: S. cerevisiae mlh1 strain growth inhibition, active compounds read high
How it was run: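 Vehicle-normalised growth inhibition of a repair- or checkpoint-altered yeast strain following compound treatment.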

[12] = NCI Yeast Anticancer Drug Screen. Data for the sgs1 strain (AID 173);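 also: 0% = growth of vehicle-only control cultures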; conditions: S. cerevisiae sgs1 mutant, active compounds read high
How it was run: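 Screen format: yeast with repair or checkpoint alterations, compound exposure, growth read relative to vehicle.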

[13] = NCI Yeast Anticancer Drug Screen. Data for the mlh1 rad18 strain (AID 175); conditions: S. cerevisiae mlh1 rad18 strain growth inhibition, active compounds read high
How it was run: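 Vehicle-treated cultures served as the reference for growth inhibition in a yeast strain carrying DNA damage repair alterations exposed to each compound.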

[14] = NCI Yeast Anticancer Drug Screen. Data for the rad18 strain (AID 177); conditions: S. cerevisiae rad18 mutant growth inhibition, active compounds read high
How it was run: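 Test articles were incubated with altered yeast defective in DNA damage repair. Results are given as inhibition of growth versus vehicle.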

[15] = at 5.0 µM (retest, dose inferred, filed as 0.5)
[16] = at 50.0 µM (retest, dose inferred, filed as 5.0)

Measured: growth inhibition

CCCCCCCCCC/C=C\CC(=O)O
inactive: [1]; at 1.2 µM -4% | [1]; at 3.7 µM 3% | [1]; at 11.0 µM 11% | [1]; at 33.0 µM 22% | [1]; at 100.0 µM 47% | [2]; at 1.2 µM -3% | [2]; at 3.7 µM -2% | [2]; at 11.0 µM -2% | [2]; at 33.0 µM 28% | [3]; at 1.2 µM 0% | [3]; at 3.7 µM -1% | [3]; [15] -1% | [3]; at 11.0 µM 17% | [3]; at 33.0 µM 18% | [3]; at 50.0 µM -10.8% | [4]; at 1.2 µM -3% | [4]; at 3.7 µM 0% | [4]; [15] 5% | [4]; at 11.0 µM 1% | [4]; at 33.0 µM 8% | [4]; at 50.0 µM -0.8% | [5]; at 1.2 µM 0% | [5]; at 3.7 µM 1% | [5]; at 11.0 µM 9% | [5]; at 33.0 µM 33% | [6]; [15] -1% | [6]; at 50.0 µM 6.35% | [7]; at 1.2 µM -3% | [7]; at 3.7 µM -1% | [7]; at 11.0 µM -1% | [7]; at 33.0 µM -5% | [8]; [15] 7% | [8]; [16] 14% | [8]; at 50.0 µM 9.65% | [9]; at 1.2 µM -2% | [9]; at 3.7 µM -4% | [9]; [15] 1% | [9]; at 11.0 µM -8% | [9]; at 33.0 µM -3% | [9]; [16] 1% | [9]; at 50.0 µM 36.1% | [10]; at 1.2 µM -2% | [10]; at 3.7 µM 6% | [10]; at 11.0 µM -3% | [10]; at 33.0 µM 3% | [11]; at 1.2 µM 0% | [11]; at 3.7 µM -4% | [11]; at 11.0 µM -3% | [11]; at 33.0 µM 11% | [12]; at 1.2 µM -3% | [12]; at 3.7 µM -2% | [12]; at 11.0 µM 2% | [12]; at 33.0 µM 31% | [13]; [15] 4% | [13]; at 50.0 µM -21.2% | [14]; at 1.2 µM -3% | [14]; at 3.7 µM 2% | [14]; at 11.0 µM -1% | [14]; at 33.0 µM 48%
active: [2]; at 100.0 µM 99% | [3]; [16] 81% | [3]; at 100.0 µM 99% | [4]; [16] 74% | [4]; at 100.0 µM 99% | [5]; at 100.0 µM 99% | [6]; [16] 89% | [7]; at 100.0 µM 73% | [9]; at 100.0 µM 98% | [10]; at 100.0 µM 98% | [11]; at 100.0 µM 99% | [12]; at 100.0 µM 99% | [13]; [16] 87% | [14]; at 100.0 µM 99%

— PubChem BioAssay (NCI)
